Inconclusive results are not listed. Values without a mark were called inactive. Active and inactive are the calls of the source. Calls come from the whole dose curve; as a rule, active = well fitted inhibition curve with a large enough effect; inconclusive = small, poorly fitted or top-dose-only effect, or effect the other way; inactive = flat fitted curve, though single readings scatter.
test: qHTS Assay Multiplex Screening to Identify Dual Action Probes in a Cell Model of Huntington: Cytoprotection (Protease relase); conditions: PC12 HttQ103 cells, Cytotox-Glo protease release, 40 h; series mostly up to 46.1 µM; activity change, negative = inhibition: at the top concentration
Excerpt: NIH Chemical Genomics Center [NCGC]
NIH Molecular Libraries Probe Production centers Network [MLPCN]
Assay Submitter (PI): Wei Zheng
Huntington's disease is a neurodegenerative disorder caused by a trinucleotide repeat expansion in Exon 1 of the Huntingtin gene. The CAG trinucleotide encodes glutamine and polyglutamine expansions cause cell death in selective areas of the brain. Huntington polyglutamine repeats have the tendency to form aggregates which are observable in later stages of the disease. The exact nature of the aggregates, whether toxic, protective, or insignificant, is unclear.
A stable PC12 cell line containing a gene fusion of Exon 1 of the Huntingtin gene linked to GFP under the control of the inducible ecdysone promoter were used as the cell-based model of Huntington Disease for high throughput screening. Exon 1 of the Huntingtin gene contained an expansion of 103 polyglutamines (Q103) which, when expressed, caused cell death and distinct, bright GFP aggregates. The amount of cell death and the size and intensity of GFP aggregates increased over time and induction level. In the primary screen, cell death were quantified with a measurement of ATP content in the cells. A maximal 40-50% of cell death was observed when the Huntington gene was induced in this cell line.
We optimized this assay in a homogeneous 1536 well format. A quantitative high throughput screen (qHTS) was conducted on the PC12 cells which were induced to express the toxic fusion construct. Small molecules which prevented cell death were considered hits, and were further studied. The present assay is an alternate assay for cytoprotection using Promega's Cytotox-Glo reagent.
PC12 cells stably containing a construct with an ecdysone inducible promoter expressing GFP fused to the exon 1 of HTTQ103 (Huntington protein which containing a 103 ployglutamine expansion) were used.
NCGC Assay Protocol Summary:
Sequence, Parameter, Description
1, Reagent, 5 uL 1500 cells/well 1536 TC treated White clear bottom plate
2, Compound, 23 nL Tebufenozide inducer (100 nM final) to all columns
3, Compound, 23 nL 40 uM to 0.5 nM Libraries
5, Reagent, 2 ul Promega's Cytotox-Glo assay reagent
6, Detector, 4 sec integration with a Viewlux Luminescent
Media consisted of phenol red free DMEM + 5% equine serum (Hyclone # SH30072.03 ), 5% supplemented Bovine Calf Serum (Hyclone # SH30074.03 ), 1x pen/strep, no G418

Compound	activity change, negative = inhibition [%]	Potency
C[C@H]1CC[C@@]2(NC1)O[C@@H]1C[C@H]3[C@@H]4CC=C5C[C@@H](O)CC[C@]5(C)[C@@H]4CC[C@]3(C)[C@@H]1[C@@H]2C	15	
Oc1cc(Cl)ccc1Oc1ccc(Cl)cc1Cl	-6.35	
C[C@@]1(CO)[C@H](O)CC[C@@]2(C)[C@H]1CC[C@H]1C[C@@H]3C[C@@]12CC[C@]3(O)CO	8.07	
CCC(C)C(=O)OC1C(O)C2C(CN3CC(C)CCC3[C@]2(C)O)C2C[C@]34O[C@@]5(O)C(OC(=O)C(C)(O)CC)CCC3(C)C5C(OC(C)=O)C(OC(C)=O)C4[C@@]21O (some centres not stated)	13.4	
CC[C@]1(C2=NCCN2)Cc2ccccc2O1	6.43	
NC(=O)c1sc2nc3c(c(-c4cccs4)c2c1N)CCCC3	-20.3	
O=C1C=C2C=C[C@H]3C[C@@]2(O1)[C@H]1CCCCN31		794 nM (active)
